Experimental data as given in PubChem BioAssay (NCI).
About 83,000 compounds went through this panel and 20% of them were active in at least one assay; those are over-represented in the sample as a whole.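 96-well plates, one dose, 48 hours. Percent growth reported; active if below 10.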 Unmarked numbers belong to inactive results. The source made the active and inactive calls.

Experiments:
Assay in all cases: NCI-60 one-dose screen, 48 h (100 = growth as untreated, 0 = no growth, -100 = all killed)
[1] = system: NCI-H23 lung; details: 10 µM unless noted
[2] = system: NCI-H226 lung; details: 10 µM unless noted
[3] = system: NCI-H322M lung; details: 10 µM unless noted
[4] = system: HOP-62 NSCLC; details: 10 µM unless noted
[5] = system: NCI-H460 lung; details: 10 µM unless noted
[6] = system: HOP-92 NSCLC; details: 10 µM unless noted
[7] = system: NCI-H522 lung; details: 10 µM unless noted
[8] = system: A549/ATCC NSCLC; details: 10 µM unless noted
[9] = system: 786-0 renal; details: 10 µM unless noted
[10] = system: COLO 205 colon; details: 10 µM unless noted
[11] = system: DU-145 prostate; details: 10 µM unless noted
[12] = system: K-562 leukemia; details: 10 µM unless noted
[13] = system: MALME-3M melanoma; details: 10 µM unless noted
[14] = system: MDA-MB-231 breast; details: 10 µM unless noted
[15] = system: RXF 393 renal; details: 10 µM unless noted
[16] = system: SF-268 CNS; details: 10 µM unless noted
[17] = system: SF-295 CNS; details: 10 µM unless noted
[18] = system: SF-539 CNS; details: 10 µM unless noted
[19] = system: UACC-257 melanoma; details: 10 µM
[20] = system: M14 melanoma; details: 10 µM unless noted

SMILES	growth [1]	growth [2]	growth [3]	growth [4]	growth [5]	growth [6]	growth [7]	growth [8]	growth [9]	growth [10]	growth [11]	growth [12]	growth [13]	growth [14]	growth [15]	growth [16]	growth [17]	growth [18]	growth [19]	growth [20]
COc1ccc(N2CCN(C(=O)CSc3ccc(-c4nc5cc(C)c(C)cc5[nH]4)cn3)CC2)cc1	54.5%	66.8%	76.6%	84.9%	89.9%	85%	36%	77.3%	102%	60.2%	93.1%	35.3%	69.9%	85.6%	93.6%	99.3%	50.2%	84%	52.1%	53.9%
CCC(=O)Nc1ccc(-c2nc(-c3cccc(O)c3)c(-c3ccnc(Br)c3)[nH]2)cc1	86%	74.2%	73.9%	75%	20.9%	57.5%	57.8%	83.6%	46.8%	80.4%	56%	32.8%	59.8%	71.8%	-4.84% (active)	82.1%	45.8%	57.1%	64.1%	66.7%
Oc1ccc(CSc2nnc(-c3ccc(Oc4ccccc4)cc3)n2-c2ccccc2)c2cccnc12	21.3%	18.9%	18.3%	15%	0.254% (active)	10.5%	15%	11.8%	21.6%	27.7%	26.5%	15.3%	11.9%	35.8%	21.5%	22.3%	0.102% (active)	2.32% (active)	0.403% (active)	-4.33% (active)
CS(=O)(=O)c1ccc2c(c1)c1c(n2Cc2ccc(Cl)cc2)CCCC1	73.5%	80.1%	87.7%	75.8%	71.6%	65.7%	13.7%	64.5%	83.5%	83.3%	86.7%	32.6%	74.4%	66.1%	73.4%	86.6%	67%	81.1%	92.1%	75.6%
CNC(=O)c1cc(Oc2ccc3nc(NC(=O)c4ccc(CN5CCN(C)CC5)c(C(F)(F)F)c4)sc3c2)ccn1	51.8%	72.7%	94.5%	73.5%	53.2%	44.1%	79.3%	66.4%	22.3%	-29.9% (active)	79.3%	11.7%	-5.19% (active)	77.5%	46.7%	74.6%	36%	25%	20.4%	0.73% (active)
CN(C)c1ccc(/C=N/Nc2nc(N/N=C/c3ccc(N(C)C)cc3)nc(N3CCOCC3)n2)cc1	99.3%	93.5%	100%	106%	16.7%	109%	98.9%	74.9%	84.6%	108%	92.7%	6.35% (active)	114%	99.5%	93.1%	97.8%	13.8%	96.7%	103%	103%
COc1cc(/C=C2\SC(=O)NC2=O)ccc1OCC(=O)Nc1ccc(C(=O)/C=C/c2cc3ccccc3nc2Cl)cc1	68.6%	96.2%	99.2%	107%	96.3%	82.5%	72.5%	102%	101%	116%	96.9%	49.4%	89%	88.6%	77.1%	85.8%	87%	83.2%	86.3%	85.6%
N/C(=N\OC(=O)CSc1nc2ccccc2s1)c1ccc2ccccc2c1	95.3%	99.6%	101%	92%	108%	95.9%	91.2%	102%	103%	107%	103%	102%	105%	89.5%	119%	98.2%	103%	95.2%	105%	98.6%
Nc1nc(-c2cccc([N+](=O)[O-])c2)c(N=Nc2ccccc2Cl)s1	60.8%	70.4%	86.3%	56.1%	41%	31.8%	60.1%	51.8%	52.6%	93.1%	52.6%	52.5%	111%	54.1%	-13.6% (active)	68.4%	70.8%	17.8%	104%	77.7%
O=C(Nc1cccc(-c2nc(-c3ccc(NC(=O)c4cccnc4)cc3Cl)no2)c1)Nc1ccc(NC(=O)C2CC2)c(C(F)(F)F)c1	-68.6% (active)	-55.9% (active)	-30.7% (active)	-47.8% (active)	-77.7% (active)	-68.1% (active)	-43.6% (active)	7.02% (active)	-47.5% (active)	-55.3% (active)	-26.1% (active)	1.44% (active)	-78.6% (active)	-59.5% (active)	-82% (active)	-23.2% (active)	-81.1% (active)	-86.9% (active)	-45.5% (active)	-53.3% (active)
COc1ccc(/C=C/C(=O)c2nnn(-c3ccc(Br)cc3)c2C)cc1OC	59.9%	70.7%	95.3%	88.1%	84.3%	81%	67.7%	73.6%	93.5%	90.4%	73.5%	19.2%	83%	83.3%	80.3%	89.4%	80.2%	83.7%	85.3%	60.4%
O=C1[C@H]2Cc3c([nH]c4ccccc34)[C@@H](c3c(Cl)cccc3Cl)N2C(=O)CN1C1CCN(Cc2ccccc2)CC1	104%	103%	101%	90.7%	8% (active)	83.8%	38.2%	94.2%	-58.2% (active)	101%	39.2%	5.96% (active)	61.4%	89.3%	81.6%	73.8%	106%	93.5%	105%	78.1%
COC(=O)Nc1ccc(-c2nc(-c3cccc(O)c3)c(-c3ccnc(Br)c3)[nH]2)cc1	67.2%	63.8%	68.4%	64.7%	26.8%	51.5%	56%	62.2%	34.6%	95.4%	62.1%	27.9%	54.1%	56.6%	-4.89% (active)	72.6%	27.8%	52.6%	58.5%	48.9%
CC(=O)Nc1ccc(NC(=O)Nc2cccc(-c3nc(-c4ccc(NC(=O)c5cccnc5)cc4Cl)no3)c2)cc1C(F)(F)F	-63.3% (active)	-55.2% (active)	-34.2% (active)	-58.1% (active)	-64.9% (active)	-65.6% (active)	-46.3% (active)	-1.13% (active)	-35.6% (active)	-53.1% (active)	-13.9% (active)	-1.38% (active)	-84.9% (active)	-60.3% (active)	-79.5% (active)	-33.1% (active)	-69.6% (active)	-87.6% (active)	-43.7% (active)	-58.7% (active)
CC[C@@](C)(NC(=O)C(C)(C)NC(=O)[C@@H](NC(=O)[C@@H]1CCCN1C(=O)C(C)(C)NC(=O)[C@H](CC(C)C)NC(=O)CNC(=O)C(C)(C)NC(=O)[C@@H](NC(=O)C(C)(C)NC(=O)[C@H](CCC(N)=O)NC(=O)[C@H](C)NC(=O)C(C)(C)NC(=O)[C@H](C)NC(=O)C(C)(C)NC(=O)[C@H](C)NC(=O)C(C)(C)NC(C)=O)C(C)C)C(C)C)C(=O)N[C@@H](CCC(N)=O)C(=O)N[C@@H](CCC(N)=O)C(=O)N[C@H](CO)CC1CCCCC1	16.2% [5 µM]	47.8% [5 µM]	48.8% [5 µM]	47.2% [5 µM]	35.1% [5 µM]	-17.2% [5 µM] (active)	1.56% [5 µM] (active)	47.8% [5 µM]	-14.2% [5 µM] (active)	-7.42% [5 µM] (active)	35.1% [5 µM]	32.1% [5 µM]	-18.4% [5 µM] (active)	32.7% [5 µM]	23.7% [5 µM]	32.6% [5 µM]	81.8% [5 µM]	18.8% [5 µM]		58.4% [5 µM]
